According to the supplement of paper PMC12067093, “Discovery and optimisation of a covalent ligand for TRIM25 and its application to targeted protein ubiquitination” (Chemical Science, 2025):
About 21,000 targets were measured; listed, in parts, are those with the largest changes and a random draw of the rest.

compound: CC1Cc2ccccc2N1C(=O)C1CCCN(C1)C(=O)CCl (mixture of isomers) [TRIM25 ligand 11 (diastereomer mixture)]; test: probe-labelled cysteine peptide fold change vs DMSO (competition) (log2 fold change); higher = less target engagement (more negative = stronger competition); conditions: 10 µM; THP-1; incubation time: 4 h
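Also: competitive chemoproteomic profiling in live THP-1 cells with an iodoacetamide desthiobiotin (IA-DTB) probe, comparing probe-labelled peptide intensities in compound-treated cells against DMSO-treated controls.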

Chain of UniProt Q7L2E3 (Q7L2E3 whole entry, looked up): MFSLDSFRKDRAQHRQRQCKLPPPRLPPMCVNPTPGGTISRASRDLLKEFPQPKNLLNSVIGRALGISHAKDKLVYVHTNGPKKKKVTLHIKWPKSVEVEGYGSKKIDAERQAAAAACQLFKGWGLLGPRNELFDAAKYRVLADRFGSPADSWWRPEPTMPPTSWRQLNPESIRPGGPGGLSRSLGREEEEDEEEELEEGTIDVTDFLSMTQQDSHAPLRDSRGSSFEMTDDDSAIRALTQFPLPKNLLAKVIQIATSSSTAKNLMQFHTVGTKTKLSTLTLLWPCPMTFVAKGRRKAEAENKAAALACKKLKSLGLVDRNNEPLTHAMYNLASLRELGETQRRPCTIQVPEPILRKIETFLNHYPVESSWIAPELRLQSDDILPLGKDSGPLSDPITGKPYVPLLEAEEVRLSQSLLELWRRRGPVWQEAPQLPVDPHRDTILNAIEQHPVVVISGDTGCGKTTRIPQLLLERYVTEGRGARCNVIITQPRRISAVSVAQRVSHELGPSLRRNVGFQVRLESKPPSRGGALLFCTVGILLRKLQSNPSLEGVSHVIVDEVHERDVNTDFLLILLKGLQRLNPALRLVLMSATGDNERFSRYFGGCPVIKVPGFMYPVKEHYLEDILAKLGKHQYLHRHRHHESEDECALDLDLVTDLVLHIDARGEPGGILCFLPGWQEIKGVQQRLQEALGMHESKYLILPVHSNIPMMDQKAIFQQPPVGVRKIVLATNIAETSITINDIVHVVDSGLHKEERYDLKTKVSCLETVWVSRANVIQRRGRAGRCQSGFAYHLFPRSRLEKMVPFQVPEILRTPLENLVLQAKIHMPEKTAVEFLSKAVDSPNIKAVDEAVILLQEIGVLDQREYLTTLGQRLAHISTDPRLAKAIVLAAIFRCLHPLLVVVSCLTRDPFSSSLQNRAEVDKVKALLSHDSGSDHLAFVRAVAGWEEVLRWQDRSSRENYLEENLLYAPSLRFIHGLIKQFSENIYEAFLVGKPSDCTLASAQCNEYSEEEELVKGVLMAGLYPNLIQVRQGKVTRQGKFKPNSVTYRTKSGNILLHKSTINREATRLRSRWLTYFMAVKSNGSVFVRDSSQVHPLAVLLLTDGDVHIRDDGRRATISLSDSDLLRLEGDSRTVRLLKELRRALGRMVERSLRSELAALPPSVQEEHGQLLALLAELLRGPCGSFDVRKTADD
Chain of UniProt Q86YQ8 (Q86YQ8 whole entry, looked up): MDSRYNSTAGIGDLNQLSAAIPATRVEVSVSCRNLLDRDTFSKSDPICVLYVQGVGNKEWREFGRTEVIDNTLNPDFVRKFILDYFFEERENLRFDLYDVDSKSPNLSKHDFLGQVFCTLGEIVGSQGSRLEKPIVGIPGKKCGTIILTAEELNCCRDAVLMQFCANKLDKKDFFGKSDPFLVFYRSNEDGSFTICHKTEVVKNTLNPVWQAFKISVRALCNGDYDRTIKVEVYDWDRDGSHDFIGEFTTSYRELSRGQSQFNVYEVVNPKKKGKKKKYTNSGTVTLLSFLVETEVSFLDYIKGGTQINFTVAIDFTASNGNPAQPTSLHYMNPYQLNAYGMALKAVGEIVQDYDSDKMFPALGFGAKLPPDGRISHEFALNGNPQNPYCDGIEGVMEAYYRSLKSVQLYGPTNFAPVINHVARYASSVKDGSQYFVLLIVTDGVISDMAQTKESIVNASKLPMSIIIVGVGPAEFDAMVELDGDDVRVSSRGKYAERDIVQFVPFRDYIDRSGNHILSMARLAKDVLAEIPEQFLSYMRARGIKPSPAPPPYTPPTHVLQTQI
Chain of UniProt Q9BVJ7 (Q9BVJ7 whole entry, looked up): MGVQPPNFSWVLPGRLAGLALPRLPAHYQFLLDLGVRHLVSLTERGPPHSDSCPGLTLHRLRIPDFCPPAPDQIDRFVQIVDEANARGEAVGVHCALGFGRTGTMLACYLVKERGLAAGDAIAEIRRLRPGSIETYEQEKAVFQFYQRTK
Chain of UniProt P26196 (P26196 whole entry, looked up): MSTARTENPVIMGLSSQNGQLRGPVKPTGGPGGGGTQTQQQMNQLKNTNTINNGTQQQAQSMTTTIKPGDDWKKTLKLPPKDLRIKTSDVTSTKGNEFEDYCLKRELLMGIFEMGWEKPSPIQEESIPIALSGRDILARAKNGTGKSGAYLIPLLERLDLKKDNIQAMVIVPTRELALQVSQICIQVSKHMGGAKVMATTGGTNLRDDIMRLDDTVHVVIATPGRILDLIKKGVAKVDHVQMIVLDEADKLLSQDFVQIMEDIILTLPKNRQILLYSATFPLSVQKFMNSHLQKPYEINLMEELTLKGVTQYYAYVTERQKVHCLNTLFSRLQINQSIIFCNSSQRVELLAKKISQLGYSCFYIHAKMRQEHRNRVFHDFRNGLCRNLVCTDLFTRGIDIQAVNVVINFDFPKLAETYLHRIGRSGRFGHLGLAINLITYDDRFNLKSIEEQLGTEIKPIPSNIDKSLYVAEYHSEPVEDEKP
Chain of UniProt O75064 (O75064 whole entry, looked up): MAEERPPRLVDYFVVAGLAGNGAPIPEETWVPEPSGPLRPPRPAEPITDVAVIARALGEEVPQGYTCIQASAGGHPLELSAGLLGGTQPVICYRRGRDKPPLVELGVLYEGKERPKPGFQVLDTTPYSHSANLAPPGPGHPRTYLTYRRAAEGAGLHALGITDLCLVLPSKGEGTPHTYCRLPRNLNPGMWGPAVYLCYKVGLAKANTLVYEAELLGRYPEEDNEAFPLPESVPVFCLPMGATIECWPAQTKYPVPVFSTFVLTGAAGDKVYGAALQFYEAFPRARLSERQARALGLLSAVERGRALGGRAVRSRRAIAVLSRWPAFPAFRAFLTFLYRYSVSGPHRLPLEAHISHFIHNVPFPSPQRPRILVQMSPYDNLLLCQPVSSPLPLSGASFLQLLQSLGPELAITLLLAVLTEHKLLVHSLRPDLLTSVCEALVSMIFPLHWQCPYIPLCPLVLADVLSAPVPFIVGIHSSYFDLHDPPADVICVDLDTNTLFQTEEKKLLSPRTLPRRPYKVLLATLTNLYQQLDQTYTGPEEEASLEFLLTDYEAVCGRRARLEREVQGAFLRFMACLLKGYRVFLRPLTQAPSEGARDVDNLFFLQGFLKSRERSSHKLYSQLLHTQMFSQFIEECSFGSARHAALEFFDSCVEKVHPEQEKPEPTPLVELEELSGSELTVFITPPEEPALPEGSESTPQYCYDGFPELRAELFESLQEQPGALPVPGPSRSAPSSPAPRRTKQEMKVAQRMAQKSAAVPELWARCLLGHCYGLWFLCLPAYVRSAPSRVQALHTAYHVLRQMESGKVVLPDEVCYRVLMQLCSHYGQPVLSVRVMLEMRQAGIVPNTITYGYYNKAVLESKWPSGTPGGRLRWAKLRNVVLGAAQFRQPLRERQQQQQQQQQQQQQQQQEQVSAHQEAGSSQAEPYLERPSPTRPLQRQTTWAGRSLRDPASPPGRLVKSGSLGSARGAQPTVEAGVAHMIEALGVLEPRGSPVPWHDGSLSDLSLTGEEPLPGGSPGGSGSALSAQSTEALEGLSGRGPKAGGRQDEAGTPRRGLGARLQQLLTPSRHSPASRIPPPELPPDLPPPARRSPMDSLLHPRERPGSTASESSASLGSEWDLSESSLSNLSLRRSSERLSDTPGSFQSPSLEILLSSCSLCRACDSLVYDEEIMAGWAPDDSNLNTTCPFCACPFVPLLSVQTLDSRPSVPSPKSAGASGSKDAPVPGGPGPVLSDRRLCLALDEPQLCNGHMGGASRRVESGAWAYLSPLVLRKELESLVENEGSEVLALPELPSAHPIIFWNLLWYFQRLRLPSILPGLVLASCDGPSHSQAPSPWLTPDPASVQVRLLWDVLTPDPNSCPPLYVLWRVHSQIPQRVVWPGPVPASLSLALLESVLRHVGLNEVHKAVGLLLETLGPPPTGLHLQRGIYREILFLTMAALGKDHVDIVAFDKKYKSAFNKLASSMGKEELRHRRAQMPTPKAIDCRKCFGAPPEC
Chain of UniProt P14868 (P14868 whole entry, looked up): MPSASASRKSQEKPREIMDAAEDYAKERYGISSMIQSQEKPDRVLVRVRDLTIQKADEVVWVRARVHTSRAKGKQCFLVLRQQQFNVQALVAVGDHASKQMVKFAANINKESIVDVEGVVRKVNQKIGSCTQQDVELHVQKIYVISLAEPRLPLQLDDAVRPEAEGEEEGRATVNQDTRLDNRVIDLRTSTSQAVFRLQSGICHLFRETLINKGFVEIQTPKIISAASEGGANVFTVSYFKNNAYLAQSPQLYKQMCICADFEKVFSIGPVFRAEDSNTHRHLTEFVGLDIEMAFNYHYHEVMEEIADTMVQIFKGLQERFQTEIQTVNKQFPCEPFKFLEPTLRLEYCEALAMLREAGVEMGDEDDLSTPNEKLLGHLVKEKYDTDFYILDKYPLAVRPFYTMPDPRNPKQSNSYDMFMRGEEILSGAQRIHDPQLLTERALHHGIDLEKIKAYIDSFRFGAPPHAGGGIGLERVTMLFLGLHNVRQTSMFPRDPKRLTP
Chain of UniProt Q92466 (Q92466 whole entry): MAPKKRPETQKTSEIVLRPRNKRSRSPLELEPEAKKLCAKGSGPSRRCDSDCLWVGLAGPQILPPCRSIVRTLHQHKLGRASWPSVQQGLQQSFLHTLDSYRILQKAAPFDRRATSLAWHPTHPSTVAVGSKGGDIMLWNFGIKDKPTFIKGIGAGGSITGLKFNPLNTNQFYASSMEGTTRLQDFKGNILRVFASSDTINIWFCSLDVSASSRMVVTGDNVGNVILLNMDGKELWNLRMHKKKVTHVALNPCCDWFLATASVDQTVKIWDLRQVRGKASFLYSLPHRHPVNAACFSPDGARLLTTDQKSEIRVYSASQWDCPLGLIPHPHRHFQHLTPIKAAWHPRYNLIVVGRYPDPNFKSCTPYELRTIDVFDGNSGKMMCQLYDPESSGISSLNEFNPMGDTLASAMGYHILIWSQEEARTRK
Chain of UniProt P14854 (P14854 whole entry, looked up): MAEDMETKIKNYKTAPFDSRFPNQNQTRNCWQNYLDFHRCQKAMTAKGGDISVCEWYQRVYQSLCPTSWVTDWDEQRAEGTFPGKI

Target	probe-labelled cysteine peptide fold change
DDX59_Q5T1V6_208_QQLGILVQGQEVTRPIIDFEHCSLPEVLNHNLKK (UniProt Q5T1V6)	-0.239
CRYBG1_Q9Y4K1_581+609_EVQLPTCHSNEPEVVSVASCAPPQEEVLGNEHSHCTAELAAK (UniProt Q9Y4K1)	0.00451
DHX37_Q8IY37_766_LSCPITALGR (UniProt Q8IY37)	-0.0635
DDX41_Q9UJV9_540_ACDESVLMDLK (UniProt Q9UJV9)	-0.0247
CRYBG1_Q9Y4K1_1404_ISSVQPICLDSFTGPR (UniProt Q9Y4K1)	0.199
CSTF2_P33240_62_GYGFCEYQDQETALSAMR (UniProt P33240)	-0.512
DNMT1_P26358_580_HAQFVVEQVESYDEAGDSDEQPIFLTPCMR (UniProt P26358)	0.0642
DPYSL2_Q16555_439_THNSSLEYNIFEGMECR (UniProt Q16555)	0.0805
DARS_P14868_130_IGSCTQQDVELHVQK (UniProt P14868)	0.0673
DAZAP1_Q96EP5_63_DPNCVGTVLASR (UniProt Q96EP5)	0.186
DUSP23_Q9BVJ7_95_GEAVGVHCALGFGR (UniProt Q9BVJ7)	-0.00709
DYNC1LI2_O43237_104_CNVWILDGDLYHK<|>DYNC1LI1_Q9Y6G9_117_CNVWILDGDLYHK (UniProt Q9Y6G9+O43237)	-0.0068
DYNC1H1_Q14204_4438_QDLADVVQVCEGK (UniProt Q14204)	0.0826
DDB2_Q92466_322_VYSASQWDCPLGLIPHPHR (UniProt Q92466)	0.0907
DENND4B_O75064_180_GEGTPHTYCR (UniProt O75064)	0.0109
DHRS9_Q9BPW9_60_GFHVIAACLTESGSTALK (UniProt Q9BPW9)	0.105
CSMD2_Q7Z408-3_2_CDAHLR (UniProt Q7Z408)	-0.56
DSN1_Q9H410_191_CFEDSNGK (UniProt Q9H410)	0.115
DAXX_Q9UER7_106_AHSLFLASAEFCNILSR (UniProt Q9UER7)	0.442
CPNE8_Q86YQ8_118_HDFLGQVFCTLGEIVGSQGSR (UniProt Q86YQ8)	0.132

Target	probe-labelled cysteine peptide fold change
DDX6_P26196_324_VHCLNTLFSR (UniProt P26196)	0.158
DNM2_P50570-3_427_CVDLVVSELATVIK (UniProt P50570)	-0.0402
CORO1A_P31146_332_RGLEVNKCEIAR (UniProt P31146)	-0.603
DCTN1_Q14203_677_YEHALSQCSVDVYKK (UniProt Q14203)	-0.0153
CTSZ_Q9UBR2_179_ECHAIR (UniProt Q9UBR2)	-0.116
CRYZL1_O95825_177_VISTACSLEDK (UniProt O95825)	0.0726
DOCK8_Q8NF50_590_IQFMCGEDASNAMPVIFGK (UniProt Q8NF50)	-0.02
DMXL2_Q8TDJ6_62_HGNIQVSCVECSNQQGR (UniProt Q8TDJ6)	-0.159
DYNC1H1_Q14204_4644_GVAVLCTE (UniProt Q14204)	0.0055
COX6B1_P14854_54_GGDISVCEWYQR (UniProt P14854)	-0.188
DIAPH2_O60879_484_LDIDLTHLIDSCVNK (UniProt O60879)	0.0266
CUL4B_Q13620_248_YNLEELYQAVENLCSYK (UniProt Q13620)	0.033
DCP2_Q8IU60_391_KLQDNFETDAVYDLPSSSEDQLLEHAEGQPVACNGHCK (UniProt Q8IU60)	-0.209
CTNNBL1_Q8WYA6_370_VLDHAMIGPEGTDNCHK (UniProt Q8WYA6)	-0.0184
CTSH_P09668_272_TGIYSSTSCHK (UniProt P09668)	0.223
CUL4B_Q13620_297_CWQNHCR (UniProt Q13620)	0.0567
CUL2_Q13617_103_GADYMDCLYR (UniProt Q13617)	0.191
DOP1B_Q9Y3R5_70_LAQCLHPALPSGVHLK (UniProt Q9Y3R5)	0.262
DHX30_Q7L2E3_286_LSTLTLLWPCPMTFVAK (UniProt Q7L2E3)	-0.558

same assay, conditions: 50 µM; THP-1; incubation time: 4 h

Target	probe-labelled cysteine peptide fold change
DDX59_Q5T1V6_208_QQLGILVQGQEVTRPIIDFEHCSLPEVLNHNLKK (UniProt Q5T1V6)	-0.182
CRYBG1_Q9Y4K1_581+609_EVQLPTCHSNEPEVVSVASCAPPQEEVLGNEHSHCTAELAAK (UniProt Q9Y4K1)	-0.813
DHX37_Q8IY37_766_LSCPITALGR (UniProt Q8IY37)	0.0316
DDX41_Q9UJV9_540_ACDESVLMDLK (UniProt Q9UJV9)	-0.111
CRYBG1_Q9Y4K1_1404_ISSVQPICLDSFTGPR (UniProt Q9Y4K1)	-0.0158
CSTF2_P33240_62_GYGFCEYQDQETALSAMR (UniProt P33240)	-0.471
DNMT1_P26358_580_HAQFVVEQVESYDEAGDSDEQPIFLTPCMR (UniProt P26358)	0.604
DPYSL2_Q16555_439_THNSSLEYNIFEGMECR (UniProt Q16555)	-0.109
DARS_P14868_130_IGSCTQQDVELHVQK (UniProt P14868)	0.0472
DAZAP1_Q96EP5_63_DPNCVGTVLASR (UniProt Q96EP5)	0.402
DUSP23_Q9BVJ7_95_GEAVGVHCALGFGR (UniProt Q9BVJ7)	0.14
DYNC1LI2_O43237_104_CNVWILDGDLYHK<|>DYNC1LI1_Q9Y6G9_117_CNVWILDGDLYHK (UniProt Q9Y6G9+O43237)	0.0237
DYNC1H1_Q14204_4438_QDLADVVQVCEGK (UniProt Q14204)	0.0819
DDB2_Q92466_322_VYSASQWDCPLGLIPHPHR (UniProt Q92466)	-0.0149
DENND4B_O75064_180_GEGTPHTYCR (UniProt O75064)	0.131
DHRS9_Q9BPW9_60_GFHVIAACLTESGSTALK (UniProt Q9BPW9)	0.197
CSMD2_Q7Z408-3_2_CDAHLR (UniProt Q7Z408)	-0.972
DSN1_Q9H410_191_CFEDSNGK (UniProt Q9H410)	0.0971
DAXX_Q9UER7_106_AHSLFLASAEFCNILSR (UniProt Q9UER7)	1.38
CPNE8_Q86YQ8_118_HDFLGQVFCTLGEIVGSQGSR (UniProt Q86YQ8)	0.595

Target	probe-labelled cysteine peptide fold change
DDX6_P26196_324_VHCLNTLFSR (UniProt P26196)	0.183
DNM2_P50570-3_427_CVDLVVSELATVIK (UniProt P50570)	0.0756
CORO1A_P31146_332_RGLEVNKCEIAR (UniProt P31146)	-0.342
DCTN1_Q14203_677_YEHALSQCSVDVYKK (UniProt Q14203)	0.149
CTSZ_Q9UBR2_179_ECHAIR (UniProt Q9UBR2)	0.567
CRYZL1_O95825_177_VISTACSLEDK (UniProt O95825)	0.107
DOCK8_Q8NF50_590_IQFMCGEDASNAMPVIFGK (UniProt Q8NF50)	0.209
DMXL2_Q8TDJ6_62_HGNIQVSCVECSNQQGR (UniProt Q8TDJ6)	-0.593
DYNC1H1_Q14204_4644_GVAVLCTE (UniProt Q14204)	0.0643
COX6B1_P14854_54_GGDISVCEWYQR (UniProt P14854)	-0.269
DIAPH2_O60879_484_LDIDLTHLIDSCVNK (UniProt O60879)	0.095
CUL4B_Q13620_248_YNLEELYQAVENLCSYK (UniProt Q13620)	0.163
DCP2_Q8IU60_391_KLQDNFETDAVYDLPSSSEDQLLEHAEGQPVACNGHCK (UniProt Q8IU60)	-0.464
CTNNBL1_Q8WYA6_370_VLDHAMIGPEGTDNCHK (UniProt Q8WYA6)	-0.103
CTSH_P09668_272_TGIYSSTSCHK (UniProt P09668)	-0.279
CUL4B_Q13620_297_CWQNHCR (UniProt Q13620)	0.295
CUL2_Q13617_103_GADYMDCLYR (UniProt Q13617)	0.129
DOP1B_Q9Y3R5_70_LAQCLHPALPSGVHLK (UniProt Q9Y3R5)	0.136
DHX30_Q7L2E3_286_LSTLTLLWPCPMTFVAK (UniProt Q7L2E3)	-0.944
